From PubChem BioAssay (NCATS)
Records with an inconclusive call do not appear. A call without a number means that no potency is given here. Active and inactive are the calls of the source. Unless noted, calls follow the shape of the dose curve; as a rule, active = well fitted curve in either direction with a large enough effect (not every such curve was filed as active); inconclusive = small, poorly fitted or top-dose-only effect, or another doubt; inactive = flat fitted curve, though single readings scatter.

What was measured:
[1] = AP1 Signaling Pathway (AID 357);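 also: ME-180 reporter cells stimulated with EGF at its EC50 level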
Procedure, shortened: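 Read-out was the 460nm/530nm emission ratio (excitation 405nm) after CCF4 loading for 2.5 hours at room temperature. Cells carried an AP-1-driven beta-lactamase reporter, were stimulated with EC50 EGF plus compound for 5 hours, and AC50 values came from titrations.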

[2] = NFAT Signaling Pathway (AID 444); conditions: Jurkat NFAT-bla M1, carbachol, beta-lactamase ratio, 5 h; at 7.69 µM (top of the series);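 also: carbachol stimulus at about its EC50 of 1 µM final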
Procedure, shortened: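 Jurkat cells with NFAT-driven β-lactamase reporter and co-expressed M1 receptor, stimulated with carbachol (final 1 uM, ~EC50), compound titration, 5 h at 37 °C. CCF4 loaded 1 h at RT; 460/530 nm ratio gave %activity and AC50.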

[3] = Stat Signaling Pathway (AID 446);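 also: ME-180 cervical cancer cells given 40 pM IL-6 alongside compound; SIE-controlled beta-lactamase reporter measured as 460/530 nm FRET emission ratio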
Procedure, shortened: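 Overnight-plated ME-180 cells bearing a STAT Inducible Element beta-lactamase reporter; 5 h co-exposure to compound and 40 pM IL-6; values normalized to 300 pM IL-6 and 125 nM JAK inhibitor controls.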

[4] = target: Glucocorticoid receptor (Homo sapiens) (UniProt P04150); assay: GR-EFC Redistribution (AID 451; calls by dose curve; also: potency is read from the fitted curve at half-maximal effect); conditions: CHO-K1 GR-EFC translocation, beta-gal luminescence, 2 h
Chain of Glucocorticoid receptor (Homo sapiens) (P04150 whole entry, looked up, the tested form may be a part): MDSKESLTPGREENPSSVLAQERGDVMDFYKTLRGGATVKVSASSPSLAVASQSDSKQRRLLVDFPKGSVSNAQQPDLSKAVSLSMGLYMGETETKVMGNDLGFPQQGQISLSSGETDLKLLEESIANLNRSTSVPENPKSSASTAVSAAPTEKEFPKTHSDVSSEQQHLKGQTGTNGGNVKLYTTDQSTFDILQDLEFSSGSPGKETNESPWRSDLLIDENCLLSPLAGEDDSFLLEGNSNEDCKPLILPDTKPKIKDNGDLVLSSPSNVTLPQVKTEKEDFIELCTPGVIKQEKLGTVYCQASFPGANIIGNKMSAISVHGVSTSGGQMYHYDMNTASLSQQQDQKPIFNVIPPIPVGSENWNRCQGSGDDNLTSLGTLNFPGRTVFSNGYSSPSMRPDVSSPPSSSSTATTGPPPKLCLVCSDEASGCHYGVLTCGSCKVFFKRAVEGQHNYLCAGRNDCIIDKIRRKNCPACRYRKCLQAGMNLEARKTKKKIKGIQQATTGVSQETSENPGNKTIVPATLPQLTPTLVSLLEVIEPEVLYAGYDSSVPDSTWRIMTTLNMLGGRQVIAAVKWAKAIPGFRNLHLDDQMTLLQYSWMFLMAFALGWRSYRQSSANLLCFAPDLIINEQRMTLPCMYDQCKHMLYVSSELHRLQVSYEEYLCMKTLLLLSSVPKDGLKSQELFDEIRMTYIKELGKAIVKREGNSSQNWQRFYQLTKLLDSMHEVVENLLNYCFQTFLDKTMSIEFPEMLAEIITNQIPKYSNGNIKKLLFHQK
Procedure, shortened: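 CHO-K1 cells expressing nuclear EA and GR-ED fragments of b-gal; compounds titrated up to 46 uM final, 2 h at 37 C. GR nuclear translocation read as complemented b-gal luminescence after 1 h RT detection.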

[5] = target: Mitogen-activated protein kinase 10 (Mus musculus) (UniProt Q61831); assay: JNK3 AlphaScreen Assay (AID 530);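 also: kinase came from lysate of stimulated human HepG2 cells; signal reports phosphorylation of biotinylated GST-cJun 1-79 at Ser73 with 10 µM ATP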
Procedure, shortened: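 HepG2 lysate (IL-1b/TNFa pre-activated) + biotin-GST-cJun 1-79 + anti-pSer73 cJun; cpd titration, 15 min RT; ATP 10 uM start; Tris pH 7.6, MgCl2, DTT, vanadate; beads in EDTA buffer; AlphaScreen.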

[6] = target: 3',5'-cyclic-AMP phosphodiesterase 4B (Homo sapiens) (UniProt Q07343); assay: qHTS Assay for Inhibitors of PDE-IV (AID 607; active = well fitted activation curve with a large enough effect in the main read-out, with a control signal flat, not every such curve was filed as active)
Chain of 3',5'-cyclic-AMP phosphodiesterase 4B (Homo sapiens) (Q07343 whole entry, looked up): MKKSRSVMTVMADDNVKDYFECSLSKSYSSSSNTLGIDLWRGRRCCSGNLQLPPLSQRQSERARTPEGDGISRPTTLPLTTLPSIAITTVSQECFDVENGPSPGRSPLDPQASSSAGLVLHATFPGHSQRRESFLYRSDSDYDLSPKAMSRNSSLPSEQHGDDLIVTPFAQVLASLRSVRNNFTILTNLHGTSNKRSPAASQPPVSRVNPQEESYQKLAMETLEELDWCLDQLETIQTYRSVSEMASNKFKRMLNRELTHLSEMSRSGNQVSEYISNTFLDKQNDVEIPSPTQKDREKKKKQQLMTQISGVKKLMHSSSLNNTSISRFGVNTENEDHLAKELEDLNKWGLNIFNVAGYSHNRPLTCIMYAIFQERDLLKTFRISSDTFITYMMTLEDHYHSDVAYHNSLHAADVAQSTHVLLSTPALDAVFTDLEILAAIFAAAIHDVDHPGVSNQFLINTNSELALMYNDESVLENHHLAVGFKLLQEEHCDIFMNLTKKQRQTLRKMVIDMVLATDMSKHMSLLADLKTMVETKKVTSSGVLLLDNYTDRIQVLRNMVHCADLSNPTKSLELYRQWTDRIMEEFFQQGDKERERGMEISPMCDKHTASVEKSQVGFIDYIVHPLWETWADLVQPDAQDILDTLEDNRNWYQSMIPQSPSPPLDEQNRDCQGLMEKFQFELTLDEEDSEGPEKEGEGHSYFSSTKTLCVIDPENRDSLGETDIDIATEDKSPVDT
Procedure, shortened: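 Live HEK293 cells with a modified cyclic nucleotide-gated (CNG) channel report intracellular cAMP via membrane-potential dye fluorescence (ex 535/em 590 nm). Endogenous PDE-IV was targeted. Compounds were tested at up to 22.9 uM final; RO 20-1724 100 uM served as control.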

[7] = qHTS Assay for Lipid Storage Modulators (AID 1519; calls by dose curve); conditions: Drosophila S3 cells, BODIPY lipid droplet/cell ratio, laser cytometry, cells loaded with oleic acid; for activity change, negative = inhibition: at 57.5 µM (top of the series)
Procedure, shortened: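 Cells seeded at 5,000 per well were treated with compounds over a concentration series and loaded with oleic acid (400 uM, as added). Lipid droplet fluorescence (488 nm excitation, 500-530 nm channel) was read by laser-scanning cytometry and normalized to 20 uM Triacsin C.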

[8] = Primary qHTS for small molecule stabilizers of the endoplasmic reticulum resident proteome: Secreted ER Calcium Modulated Protein (SERCaMP) assay (AID 1508630; active = well fitted inhibition curve with a large enough effect)
Procedure, shortened: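 The SH-SY5Y reporter protocol was run at 3 concentrations up to 38.3 uM (primary) or 11 concentrations (follow-up): 16 h compound, 100 nM thapsigargin for 4 h, then extracellular luciferase luminescence.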

[9] = target: Cytochrome P450 1A2 (Homo sapiens) (UniProt P05177); assay: p450-cyp1a2 (AID 410; calls by dose curve)
Chain of Cytochrome P450 1A2 (Homo sapiens) (P05177 whole entry, looked up): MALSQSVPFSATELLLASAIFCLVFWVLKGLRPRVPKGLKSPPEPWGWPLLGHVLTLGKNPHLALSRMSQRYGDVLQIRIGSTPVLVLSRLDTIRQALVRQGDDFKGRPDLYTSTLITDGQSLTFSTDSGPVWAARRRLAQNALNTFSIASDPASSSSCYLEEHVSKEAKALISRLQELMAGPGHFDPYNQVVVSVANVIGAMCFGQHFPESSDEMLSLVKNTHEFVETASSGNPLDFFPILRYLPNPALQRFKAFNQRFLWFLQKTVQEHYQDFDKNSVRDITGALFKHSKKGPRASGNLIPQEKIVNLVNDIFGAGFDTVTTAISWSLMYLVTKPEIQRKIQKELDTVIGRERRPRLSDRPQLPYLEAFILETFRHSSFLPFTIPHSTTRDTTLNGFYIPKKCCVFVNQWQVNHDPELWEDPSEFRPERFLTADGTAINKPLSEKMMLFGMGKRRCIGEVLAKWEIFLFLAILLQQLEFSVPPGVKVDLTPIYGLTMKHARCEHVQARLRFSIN
Procedure, shortened: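 20nM CYP1A2, 100uM Luciferin-ME (=Km), 100mM KPO4; cpd 10 min RT; +NADPH regen, 60 min RT; stop/detect 20 min; luminescence. Normalized to furafylline 57 uM = full inhibition.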

[10] = target: Cytochrome P450 2C9 (Homo sapiens) (UniProt P11712); assay: qHTS Assay for Inhibitors and Substrates of Cytochrome P450 2C9 (AID 883; active = well fitted inhibition curve with a large enough effect; also: nearly all actives have a fitted effect of over 60% in size)
Chain of Cytochrome P450 2C9 (Homo sapiens) (P11712 whole entry, looked up): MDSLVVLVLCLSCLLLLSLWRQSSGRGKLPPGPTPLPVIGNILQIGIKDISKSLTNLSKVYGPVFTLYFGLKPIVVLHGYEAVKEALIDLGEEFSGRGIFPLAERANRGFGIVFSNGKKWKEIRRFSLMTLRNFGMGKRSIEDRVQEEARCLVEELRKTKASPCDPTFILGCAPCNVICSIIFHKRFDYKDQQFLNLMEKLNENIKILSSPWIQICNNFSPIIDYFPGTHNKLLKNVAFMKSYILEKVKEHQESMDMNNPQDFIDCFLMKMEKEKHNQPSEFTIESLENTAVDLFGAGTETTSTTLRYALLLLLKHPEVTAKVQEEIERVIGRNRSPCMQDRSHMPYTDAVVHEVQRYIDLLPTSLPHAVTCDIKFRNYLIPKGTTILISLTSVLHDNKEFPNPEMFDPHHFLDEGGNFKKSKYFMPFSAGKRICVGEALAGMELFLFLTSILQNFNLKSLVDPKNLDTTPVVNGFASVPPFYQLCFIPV
Procedure, shortened: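 10nM CYP2C9 + 100uM Luciferin-H (=KM), 25mM KPO4; cpd 10 min 37C; NADPH regen, 60 min 37C; stop/detect with P450 Glo-Buffer 20 min; luminescence. Norm. to 57uM sulphaphenazole as full inhibition.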

[11] = measured here: cell count channel max response
[12] = measured here: lipid channel max response

Structure (SMILES) | outcome [1] | activity change, negative = inhibition [2] | outcome [3] | Potency [4] | outcome [5] | Potency [6] | activity change, negative = inhibition [7] | max response [7, 11] [%] | max response [7, 12] [%] | outcome [8] | Potency [9] | Potency [10]
O=C(c1ccncc1)N1CCC[C@@]2(CCN(Cc3nccs3)C2)C1 | inactive | 5.07% (inactive) | inactive | > 46 µM (inactive) | inactive | inactive | 3.49% (inactive) | 8.75 | 15.4 | inactive | – | –
CN1CCCC2(CCN(C(=O)c3ccncc3)CC2)C1 | inactive | -16.6% (inactive) | – | > 46 µM (inactive) | inactive | inactive | 2.07% (inactive) | 15.5 | 19.9 | inactive | inactive | inactive
